# Data as given in PubChem BioAssay (Tox21).
# “And” between values parts separate entries of the source, which are not always exact repeats. Identical values can stand only once. The source made the active and inactive calls. A call without a number means that no potency is given here. Unless noted, calls follow the shape of the dose curve; as a rule, active = well fitted curve in the direction sought with a large enough effect in the repeat runs; inconclusive = weak or mixed curves; inactive = no such curve, though single readings can be large; an effect the other way counts as inactive or inconclusive.
# Experiments:
# [1] = system: thyroid hormone receptor (rat, GH3 cells); assay: qHTS assay to identify small molecule agonists of the thyroid receptor (TR) signaling pathway (AID 743066; calls by dose curve)
# [2] = qHTS assay to identify small molecule antagonists of the estrogen receptor alpha (ER-alpha) signaling pathway - cell viability counter screen (AID 743074; calls by dose curve; also: nearly all actives have a fitted effect of over 45% in size)
# [3] = qHTS assay to identify small molecule antagonists of the estrogen receptor alpha (ER-alpha) signaling pathway using the BG1 cell line - cell viability counter screen (AID 743081);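 also: compound given together with 17beta-estradiol as the ER stimulus; series mostly up to about 70 µM; nearly all actives have a fitted effect of over 45% in size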
# Aromatase (Homo sapiens) = Aromatase (Homo sapiens) (UniProt P11511); assay: qHTS assay to identify aromatase inhibitors (AID 743083); also: nearly all actives have a fitted effect of over 55% in size; also: potency is read from the fitted curve at half-maximal effect
# [4] = qHTS assay to identify aromatase inhibitors - cell viability counter screen (AID 743084);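 also: cells stimulated with testosterone during compound exposure; nearly all actives have a fitted effect of over 55% in size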; also: potency is read from the fitted curve at half-maximal effect
# [5] = qHTS assay to identify small molecule that activate the aryl hydrocarbon receptor (AhR) signaling pathway - cell viability counter screen (AID 743086); also: nearly all actives have a fitted effect of over 45% in size; also: potency is read from the fitted curve at half-maximal effect
# Outline: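 HepG2-AhR-luc (HG2L7.5c1) cells, 4000/well, were preincubated 5 h at 37C, exposed to compound in qHTS format for 24 hr at 37C, then given CellTiter-Fluor for 30 min; viability was read as fluorescence in the reporter wells.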
# [6] = target: Peroxisome proliferator-activated receptor gamma (Homo sapiens) (UniProt P37231); assay: qHTS assay to identify small molecule agonists of the peroxisome proliferator-activated receptor gamma (PPARg) signaling pathway (AID 743094; active = well fitted activation curve with a large enough effect in the signal ratio in the repeat runs, not every such curve was filed as active; inconclusive = weak or mixed curves, or effect the other way; inactive = no such curve, though single readings can be large or run the other way; the % refers to the signal ratio)
# Outline: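 Quantitative HTS agonist mode: stable HEK293H line with UAS-beta-lactamase reporter under PPARg control, 17 h compound exposure at 37C, fluorescence after 1 h FRET substrate loading at room temperature.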
# [7] = target: Estrogen receptor (Homo sapiens) (UniProt P03372); assay: qHTS assay to identify small molecule antagonists of the estrogen receptor alpha (ER-alpha) signaling pathway (AID 743069; active = well fitted curve in the direction sought with a large enough effect in the signal ratio in the repeat runs, not every such curve was filed as active; inconclusive = weak or mixed curves, or effect the other way; inactive = no such curve, though single readings can be large or run the other way; the % refers to the signal ratio; also: potency is read from the fitted curve at half-maximal effect)
# Outline: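 HEK293 cells stably carrying an ER-alpha-UAS-bla beta-lactamase reporter were pre-cultured overnight in 2% charcoal-stripped FBS medium. Test compounds in DMSO were added together with 17beta-estradiol for 18 hr at 37C. Read-out was fluorescence after 2 hr with LiveBLAzer B/G FRET substrate at room temperature.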
# [8] = target: Estrogen receptor (Homo sapiens) (UniProt P03372); assay: qHTS assay to identify small molecule agonists of the estrogen receptor alpha (ER-alpha) signaling pathway (AID 743075; calls by dose curve)
# [9] = target: Aryl hydrocarbon receptor (Homo sapiens) (UniProt P35869); assay: qHTS assay to identify small molecule that activate the aryl hydrocarbon receptor (AhR) signaling pathway (AID 743085); also: nearly all actives have a fitted effect of over 15% in size; also: potency is read from the fitted curve at half-maximal effect;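 as to activation: HG2L7.5c1 human HepG2 liver cells with stably integrated DRE-driven firefly reporter; series mostly up to about 70 µM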
# Outline: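 Compounds were tested in HepG2 hepatocellular carcinoma cells harbouring a stably integrated luciferase gene under control of 20 DREs. Increased reporter signal after 24 h treatment at 37C was taken as AhR activation.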
# [10] = target: Estrogen receptor (Homo sapiens) (UniProt P03372); assay: qHTS assay to identify small molecule agonists of the estrogen receptor alpha (ER-alpha) signaling pathway using the BG1 cell line (AID 743079); also: nearly all actives have a fitted effect of over 20% in size; also: potency is read from the fitted curve at half-maximal effect
# [11] = qHTS assay to identify small molecule antagonists of the peroxisome proliferator-activated receptor gamma (PPARg) signaling pathway - cell viability counter screen (AID 743194); also: nearly all actives have a fitted effect of over 55% in size
# Outline: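 PPARg-UAS-bla HEK293H cells were plated, rested 5 h at 37 C, then treated with compounds plus rosiglitazone (50 nM final) for 17 h at 37 C; viability was then read by CellTiter-Glo luminescence after 30 min at room temperature.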
# [12] = qHTS assay for small molecule activators of the heat shock response signaling pathway - cell viability counter screen (AID 743209); also: nearly all actives have a fitted effect of over 50% in size; also: potency is read from the fitted curve at half-maximal effect
# Outline: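 First, HSE-bla HeLa cells were seeded at 1500 cells/well and kept overnight at 37 C. Next, compounds were pinned in and incubated 5 h. After the FRET substrate step, CellTiter-Glo was added and luminescence read 30 min later.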
# [13] = qHTS assay for small molecule agonists of the antioxidant response element (ARE) signaling pathway (AID 743202; active = well fitted activation curve with a large enough effect in the signal ratio in the repeat runs, not every such curve was filed as active; inconclusive = weak or mixed curves, or effect the other way; inactive = no such curve, though single readings can be large or run the other way; the % refers to the signal ratio)
# Outline: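 Read-out: LiveBLAzer B/G FRET substrate fluorescence after 2 h at room temperature, following 16 h compound treatment at 37 C of HepG2 cells carrying an ARE-driven beta-lactamase reporter.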
# [14] = qHTS assay to identify small molecule agonists of the peroxisome proliferator-activated receptor delta (PPARd) signaling pathway - cell viability counter screen (AID 743211); also: nearly all actives have a fitted effect of over 55% in size
# Outline: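 Counter screen for cytotoxicity run in parallel with the PPARd reporter screen. Beta-lactamase reporter HEK293H cells exposed to compounds 17 h; ATP-based CellTiter-Glo luminescence quantified viability.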
# [15] = qHTS assay for small molecule activators of the heat shock response signaling pathway (AID 743210; active = well fitted activation curve with a large enough effect in the signal ratio in the repeat runs, with a control signal flat, not every such curve was filed as active; inconclusive = weak or mixed curves; the % refers to the signal ratio; also: series mostly up to about 63 µM)
# Outline: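 HSE-bla HeLa cells (beta-lactamase reporter under heat shock response elements) were exposed to compounds for 5 h at 37 C, then loaded with LiveBLAzer B/G FRET substrate for 2.5 h at room temperature before fluorescence reading.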
# [16] = qHTS assay to identify small molecule antagonists of the thyroid receptor (TR) signaling pathway (AID 743065); also: nearly all actives have a fitted effect of over 55% in size; also: potency is read from the fitted curve at half-maximal effect
# Outline: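 GH3.TRE-Luc rat pituitary cells carrying two TR response elements driving luciferase were plated for 4 h, given compound plus 1 nM T3 (final), and incubated 23.5 h at 37 C. ONE-Glo luminescence measured reporter inhibition; CellTiter-Fluor fluorescence tracked cytotoxicity.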
# [17] = qHTS assay to identify small molecule antagonists of the estrogen receptor alpha (ER-alpha) signaling pathway using the BG1 cell line (AID 743080; calls by dose curve;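 also: BG1 cells stimulated with 17beta-estradiol alongside compound; nearly all actives have a fitted effect of over 25% in size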; also: potency is read from the fitted curve at half-maximal effect)
# Outline: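 BG1Luc4E2, endogenous ER-alpha, 4xERE-luc; 5 d charcoal-stripped FBS, phenol red free; 24 h plating; cpd + 17beta-estradiol 21.5 h, 37 C/5% CO2; CellTiter-Fluor viability 30 min, then ONE-Glo luciferase 30 min RT.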
# Chain of Peroxisome proliferator-activated receptor gamma (Homo sapiens) (P37231 whole entry, looked up): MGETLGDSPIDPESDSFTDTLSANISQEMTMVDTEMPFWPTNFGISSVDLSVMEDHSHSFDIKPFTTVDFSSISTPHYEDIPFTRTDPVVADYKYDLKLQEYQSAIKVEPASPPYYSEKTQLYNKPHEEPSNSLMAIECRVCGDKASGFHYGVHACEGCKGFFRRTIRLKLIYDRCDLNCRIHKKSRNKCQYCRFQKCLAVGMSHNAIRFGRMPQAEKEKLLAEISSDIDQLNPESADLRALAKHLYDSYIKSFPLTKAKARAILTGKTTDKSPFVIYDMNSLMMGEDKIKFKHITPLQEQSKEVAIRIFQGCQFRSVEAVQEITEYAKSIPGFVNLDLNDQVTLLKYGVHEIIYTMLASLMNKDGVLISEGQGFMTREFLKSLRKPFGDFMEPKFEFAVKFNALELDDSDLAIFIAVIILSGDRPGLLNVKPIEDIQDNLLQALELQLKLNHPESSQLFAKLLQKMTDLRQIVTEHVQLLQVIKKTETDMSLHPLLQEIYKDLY
# Chain of Aryl hydrocarbon receptor (Homo sapiens) (P35869 whole entry, looked up): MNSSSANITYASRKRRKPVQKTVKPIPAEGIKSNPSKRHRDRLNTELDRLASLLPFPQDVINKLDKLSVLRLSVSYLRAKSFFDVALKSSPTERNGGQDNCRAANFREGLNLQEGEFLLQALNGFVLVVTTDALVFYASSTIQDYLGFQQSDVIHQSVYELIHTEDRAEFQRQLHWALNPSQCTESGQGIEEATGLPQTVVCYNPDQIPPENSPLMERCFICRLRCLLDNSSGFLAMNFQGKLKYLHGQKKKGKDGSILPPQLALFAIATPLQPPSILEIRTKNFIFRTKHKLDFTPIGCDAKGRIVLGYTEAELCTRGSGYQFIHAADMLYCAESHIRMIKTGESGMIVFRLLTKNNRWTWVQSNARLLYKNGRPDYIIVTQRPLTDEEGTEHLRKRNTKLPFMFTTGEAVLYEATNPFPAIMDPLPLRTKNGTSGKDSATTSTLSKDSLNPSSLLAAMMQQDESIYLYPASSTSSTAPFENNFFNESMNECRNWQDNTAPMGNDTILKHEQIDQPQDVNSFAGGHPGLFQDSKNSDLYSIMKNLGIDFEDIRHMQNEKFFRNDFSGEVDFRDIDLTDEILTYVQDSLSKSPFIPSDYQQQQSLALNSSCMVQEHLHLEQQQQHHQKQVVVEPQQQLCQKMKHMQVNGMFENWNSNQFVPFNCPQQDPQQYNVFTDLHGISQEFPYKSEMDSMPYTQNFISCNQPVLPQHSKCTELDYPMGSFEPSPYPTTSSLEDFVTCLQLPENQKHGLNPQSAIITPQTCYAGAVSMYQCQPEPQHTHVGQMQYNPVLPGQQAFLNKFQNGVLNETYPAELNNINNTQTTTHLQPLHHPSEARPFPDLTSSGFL
# Chain of Aromatase (Homo sapiens) (P11511 whole entry, looked up): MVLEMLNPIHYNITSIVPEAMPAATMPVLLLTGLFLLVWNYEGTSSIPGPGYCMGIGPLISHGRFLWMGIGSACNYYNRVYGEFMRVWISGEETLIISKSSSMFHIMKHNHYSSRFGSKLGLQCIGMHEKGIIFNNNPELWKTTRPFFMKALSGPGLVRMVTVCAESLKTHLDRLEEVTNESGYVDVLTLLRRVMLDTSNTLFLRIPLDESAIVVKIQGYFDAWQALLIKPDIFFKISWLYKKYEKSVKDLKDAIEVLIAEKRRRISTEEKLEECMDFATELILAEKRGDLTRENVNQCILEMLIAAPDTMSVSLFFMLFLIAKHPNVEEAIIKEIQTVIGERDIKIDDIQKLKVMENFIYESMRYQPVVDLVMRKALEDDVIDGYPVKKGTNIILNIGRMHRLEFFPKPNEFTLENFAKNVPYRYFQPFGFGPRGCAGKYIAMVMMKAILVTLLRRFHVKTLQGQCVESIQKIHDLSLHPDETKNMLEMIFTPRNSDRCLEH
# Chain of Estrogen receptor (Homo sapiens) (P03372 whole entry, looked up): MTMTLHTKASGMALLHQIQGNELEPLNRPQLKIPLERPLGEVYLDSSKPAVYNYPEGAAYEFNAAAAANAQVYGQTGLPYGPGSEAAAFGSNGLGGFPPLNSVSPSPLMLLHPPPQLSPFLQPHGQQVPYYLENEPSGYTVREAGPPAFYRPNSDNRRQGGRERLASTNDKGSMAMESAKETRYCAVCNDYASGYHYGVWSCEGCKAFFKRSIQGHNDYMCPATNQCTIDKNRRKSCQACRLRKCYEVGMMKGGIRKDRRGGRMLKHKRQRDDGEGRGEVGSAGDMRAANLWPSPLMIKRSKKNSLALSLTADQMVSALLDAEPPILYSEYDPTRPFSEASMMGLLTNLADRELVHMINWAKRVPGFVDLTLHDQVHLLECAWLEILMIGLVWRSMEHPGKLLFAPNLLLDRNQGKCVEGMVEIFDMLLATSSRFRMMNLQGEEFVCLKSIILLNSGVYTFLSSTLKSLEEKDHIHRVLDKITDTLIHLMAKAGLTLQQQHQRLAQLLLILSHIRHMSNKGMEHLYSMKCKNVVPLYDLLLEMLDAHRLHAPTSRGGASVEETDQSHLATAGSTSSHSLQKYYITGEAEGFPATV
compound,measurement,setting,value
CCc1cn([C@H]2C[C@H](O)[C@@H](CO)O2)c(=O)[nH]c1=O,Potency,[1],inactive
same,Potency,[2],inactive
same,Potency,[3],inactive
same,Potency,Aromatase (Homo sapiens),inactive
same,Potency,[4],inactive
same,Potency,[5],inactive
same,Potency,[6],inactive
CCC1OC(=O)C[C@@H](O)[C@H](C)[C@@H](O[C@@H]2O[C@H](C)C[C@H](N(C)C)[C@H]2O)[C@@H](CC=O)C[C@@H](C)C(=O)/C=C/[C@]2(C)OC2C1C (stereo partly specified),Potency,[7],16.9 µM [inconclusive] (active)
same,Potency,[2],inactive
same,Potency,[8],inactive
same,Potency,Aromatase (Homo sapiens),26.6 µM (active)
same,Potency,[4],21.1 µM (active)
same,Potency,[9],inactive
same,Potency,[5],21.1 µM (active)
Cc1ccc2nc(-c3ccc(N)cc3)sc2c1S(=O)(=O)O,Potency,[1],inactive
same,Potency,[7],inactive
same,Potency,[8],inactive
same,Potency,[10],7.58 µM (active)
same,Potency,[3],inactive
same,Potency,Aromatase (Homo sapiens),inactive
same,Potency,[9],4.26 µM (active)
same,Potency,[5],inactive
same,Potency,[11],inactive
same,Potency,[12],inactive
O=C1CCC/C=C\CCCCCCCCCC1,Potency,[1],inactive
same,Potency,[2],inactive
same,Potency,[3],inactive
same,Potency,Aromatase (Homo sapiens),30.6 µM (active)
same,Potency,[4],inactive
same,Potency,[9],inactive
same,Potency,[5],inactive
same,Potency,[11],inactive
same,Potency,[13],inactive
same,Potency,[12],inactive
same,Potency,[14],inactive
O=C(O)[C@@H]1C[C@H](CP(=O)(O)O)CCN1,Potency,[7],inactive
same,Potency,[2],inactive
same,Potency,[8],inactive
same,Potency,[10],inactive
same,Potency,[3],inactive
same,Potency,Aromatase (Homo sapiens),inactive
same,Potency,[4],inactive
same,Potency,[9],inactive
same,Potency,[5],inactive
same,Potency,[6],inactive
O=C(O)C[C@H](O)C[C@H](O)/C=C/c1c(C2CC2)nc2ccccc2c1-c1ccc(F)cc1,Potency,[1],inactive
same,Potency,[2],inactive
same,Potency,[10],inactive
same,Potency,[3],inactive
same,Potency,[4],inactive
same,Potency,[9],inactive
same,Potency,[5],inactive
same,Potency,[6],inactive
CN(C/C=C/c1ccccc1)Cc1cccc2ccccc12,Potency,[1],inactive
same,Potency,[7],inactive
same,Potency,[2],inactive
same,Potency,[8],inactive
same,Potency,[10],inactive
same,Potency,[3],inactive
same,Potency,Aromatase (Homo sapiens),inactive
same,Potency,[4],inactive
same,Potency,[9],inactive
same,Potency,[5],inactive
same,Potency,[6],inactive
same,Potency,[11],inactive
same,Potency,[13],inactive
same,Potency,[12],inactive
same,outcome,[15],inactive
O=C(O)[C@H]1CN(C/C=C/P(=O)(O)O)CCN1,Potency,[16],inactive
same,Potency,[1],inactive
same,Potency,[2],inactive
same,Potency,[3],inactive
same,Potency,Aromatase (Homo sapiens),inactive
same,Potency,[4],inactive
same,Potency,[5],inactive
CC(O)(c1ccc(Cl)cc1)c1ccc(Cl)cc1,Potency,[1],inactive
same,Potency,[2],inactive
same,Potency,[8],inactive
same,Potency,[10],inactive
same,Potency,[3],inactive
same,Potency,Aromatase (Homo sapiens),61.1 µM (active)
same,Potency,[9],inactive
same,Potency,[5],inactive
same,Potency,[11],inactive
same,Potency,[12],inactive
same,outcome,[15],inactive
C[C@@H]1O[C@@H]1P(=O)(O)O,Potency,[16],inactive
same,Potency,[1],inactive
same,Potency,[2],inactive
same,Potency,[3],inactive
same,Potency,Aromatase (Homo sapiens),inactive
same,Potency,[4],inactive
same,Potency,[5],inactive
same,Potency,[6],inactive
COc1cc2c(cc1OC)[C@@H](Cc1cc(OC)c(OC)c(OC)c1)[N+](C)(CCCOC(=O)CC/C=C/CCC(=O)OCCC[N+]1(C)CCc3cc(OC)c(OC)cc3[C@H]1Cc1cc(OC)c(OC)c(OC)c1)CC2 (stereo partly specified),Potency,[2],inactive
same,Potency,[3],inactive
same,Potency,Aromatase (Homo sapiens),inactive
same,Potency,[4],inactive
same,Potency,[5],inactive
O=C1CCCCCCCCCCCCCC1,Potency,[1],inactive
same,Potency,[7],inactive
same,Potency,[2],inactive
same,Potency,[8],inactive
same,Potency,[10],inactive
same,Potency,[17],inactive
same,Potency,[3],inactive
same,Potency,[5],inactive
same,Potency,[11],inactive
same,Potency,[13],inactive
same,outcome,[15],inactive
same,Potency,[14],inactive
CC1(C)S[C@@H]2[C@H](NC(=O)[C@@H](NC(=O)N3CCNC3=O)c3ccccc3)C(=O)N2[C@H]1C(=O)O,Potency,[7],inactive
same,Potency,[2],inactive
same,Potency,[8],inactive
same,Potency,[10],inactive
same,Potency,[3],inactive
same,Potency,Aromatase (Homo sapiens),inactive
same,Potency,[4],inactive
same,Potency,[9],inactive
same,Potency,[5],inactive
same,Potency,[6],inactive
CS(=O)(=O)c1ccc([C@@H](CC2CCCC2)C(=O)Nc2cnccn2)cc1Cl,Potency,[1],inactive
same,Potency,Aromatase (Homo sapiens),inactive
same,Potency,[9],inactive
CN(C)CCC(O)(c1ccccc1)c1ccccc1Cl (stereo unspecified),Potency,[1],inactive
same,Potency,[7],inactive
same,Potency,[2],inactive
same,Potency,[8],inactive
same,Potency,[10],inactive
same,Potency,Aromatase (Homo sapiens),inactive
same,Potency,[4],inactive
same,Potency,[9],inactive
same,Potency,[6],inactive
CC[N+](CC)(CC)CCC(O)(c1ccccc1)C1CCCCC1 (stereo unspecified),Potency,[2],inactive
same,Potency,Aromatase (Homo sapiens),inactive
same,Potency,[4],inactive
same,Potency,[9],inactive
same,Potency,[5],inactive
same,Potency,[6],inactive
CCCn1c(=O)[nH]c(=O)c2[nH]cnc21,Potency,[2],inactive
same,Potency,[3],inactive
same,Potency,[5],inactive
CO[C@H](C(=O)[C@@H](O)[C@@H](C)O)C1Cc2cc3cc(O[C@H]4C[C@@H](O[C@H]5C[C@@H](O)[C@H](O)[C@@H](C)O5)[C@@H](O)[C@@H](C)O4)c(C)c(O)c3c(O)c2C(=O)[C@H]1O[C@H]1C[C@@H](O[C@H]2C[C@@H](O[C@H]3C[C@](C)(O)[C@H](O)[C@@H](C)O3)[C@H](O)[C@@H](C)O2)[C@H](O)[C@@H](C)O1 (stereo partly specified),Potency,[16],335 nM (active) and 237 nM (active)
same,Potency,[7],301 nM [inconclusive] (active) and 190 nM [inconclusive] (active)
same,Potency,[2],inactive
same,Potency,[8],inactive
same,Potency,[17],266 nM (active) and 335 nM (active)
same,Potency,[3],inactive
same,Potency,Aromatase (Homo sapiens),841 nM (active) and 668 nM (active)
same,Potency,[4],inactive
same,Potency,[9],0.237 µM (active)
C=C1C(=C/C=C2\CCC[C@]3(C)[C@@H]([C@H](C)CCCC(C)C)CC[C@@H]23)C[C@@H](O)C[C@@H]1O,Potency,Aromatase (Homo sapiens),inactive
same,Potency,[4],inactive
same,Potency,[5],inactive
CC1=C(/C=C/C(C)=C/C=C/C(C)=C\C(=O)O)C(C)(C)CCC1,Potency,[17],244 nM (active)
same,Potency,Aromatase (Homo sapiens),inactive
same,Potency,[9],inactive
same,Potency,[12],55.1 µM (active)
CCCCCCCC1CCC(=O)O1 (stereo unspecified),Potency,[16],inactive
same,Potency,[1],inactive
same,Potency,[9],inactive
